# Data as given in PubChem BioAssay AID687031 (Broad Institute, 2013).
# In all, about 1,400 compounds went through this assay and about 50 (4%) were called active.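 The calls were made as follows: active = fitted curve reaches 30% CPE protection at or below the top valid dose, with every test run called active; inconclusive = test runs disagree, some active and some not; inactive = every test run inactive, including effects in the wrong direction.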 A selection follows. Measured potencies and affinities stand elsewhere.
# Experiment: Dengue virus 2 cytopathic effect protection, dose response, BHK-21 cells, ATP luminescence, cherry-pick (AID 687031)
# Conditions: BHK-21 DENV2 CPE protection, 5 d; series mostly up to 19.5 µM
row,Compound,outcome
1,Cc1ccc(S(=O)(=O)Nc2ccc3c(c2)C(=O)N([C@@H](C)CO)C[C@@H](C)[C@H](CN(C)S(=O)(=O)c2ccc(Cl)cc2)OCCCC[C@@H](C)O3)cc1,inactive
2,CCc1cc(=O)oc2cc(OCC(=O)NC3CC(C)(C)NC(C)(C)C3)ccc12,inactive
3,Cc1cc(OCC(=O)NC2CC(C)(C)NC(C)(C)C2)c(C)cc1Br,inactive
4,CC1(C(=O)NCc2ccccc2)CN(S(C)(=O)=O)CC(=O)N1CCc1ccc(O)cc1 (stereo not given),inactive
5,CC(C)CC1NC(=O)c2ccccc2-n2c1nc1ccccc1c2=O (stereo not given),inactive
6,Cc1ccc(S(=O)(=O)N(C)CC(=O)Oc2ccc(-c3nnco3)cc2)cc1,inactive
7,N#Cc1cc2cc3c(cc2nc1Cl)OCCO3,inactive
8,CCN(CC)C1CCN(Cc2c(C(=O)N3CCCCCCC3)nc3ccc(Cl)cn23)C1 (stereo not given),inactive
9,O=C(CN1CCc2cc3c(cc2C1)OCCCO3)Nc1ccccc1,inactive
10,CN(C)CCCNc1cc(O)c2ncccc2c1,inactive
11,C/C=C/c1ccc([C@@H]2[C@@H](CO)N(C(C)=O)[C@@H]2CNC(=O)CC2CC2)cc1,inactive
12,O=C(NCC1CC1)c1onc(CSc2ccc(F)c(F)c2)c1C(=O)NCC1CC1,inactive
13,COc1cc(C)nc(N2CCC(C(=O)NCC3CCCO3)CC2)n1 (stereo not given),inactive
14,O=C(NCCS(=O)(=O)N1CCN(c2ccccc2)CC1)C1CC1,inactive
15,O=C(CCc1nnc(Cc2c[nH]c3ccccc23)o1)NCCC1CCCCO1 (stereo not given),inactive
16,COc1ccc(S(=O)(=O)N2CCCCC2c2cc(C(=O)Nc3ccccc3)no2)cc1 (stereo not given),inactive
17,COC(=O)N1CCCCC1c1cc(C(=O)Nc2ccccc2Cl)no1 (stereo not given),inactive
18,Cc1ccc([C@H]2C[C@@H](n3cc(-c4ccc(F)cc4)nn3)[C@H](O)CN2C(=O)c2cccs2)cc1,inactive
19,CCC(=O)N1CC[C@@H]2[C@@H](CO)Nc3ccc(-c4ccc(OC)cc4)cc3[C@@H]21,inactive
20,O=C(NCc1ccccc1)c1ccccc1,inactive
21,O=C(O)c1ccc(CNC(=O)C2CCCN2C(=O)OCc2ccccc2)cc1 (stereo not given),inactive
22,Cc1ccc(OCc2nnc(SCc3cc(=O)[nH]c4ccccc34)n2-c2ccccc2)cc1,inactive
23,CO[C@@H]1CN(C)C(=O)c2ccc(NC(=O)Nc3cc(F)ccc3F)cc2OC[C@@H](C)N(C(=O)c2ccccn2)C[C@H]1C,inactive

row,Compound,outcome
1,CC1=C(C(=O)N(C)C)CC(CC(=O)NC2CCCCC2)C(=O)N1Cc1ccc(C(C)(C)C)cc1 (stereo not given),inactive
2,CN(CC(=O)Nc1cccc(F)c1)C(=O)c1ccccc1CCc1ccccc1,inactive
3,C[C@H](CO)N1C[C@H](C)[C@@H](CN(C)C(=O)C2CC2)Oc2cc(C#Cc3ccccc3)ccc2S1(=O)=O,inactive
4,COc1cc(C)ccc1OCc1cc(C(=O)NCCN2CCCC(O)C2)no1 (stereo not given),inactive
5,Cc1cc(OCc2cc(C(=O)N(C)C(C)c3ccccn3)no2)cc(C)c1Cl (stereo not given),inactive
6,Cc1c(C(=O)N2CCCC2)oc2ccc(Br)cc12,inactive
7,C[C@@H]1CN([C@H](C)CO)C(=O)Cc2cc(NC(=O)CCCCCC(=O)Nc3ccccc3N)ccc2O[C@@H]1CN(C)Cc1ccc(C(F)(F)F)cc1,inactive
8,Cc1ccc(S(=O)(=O)NC(=O)C2(C)CCN2C(=O)Cc2cccs2)cc1 (stereo not given),inactive
9,C[C@H](NC(=O)c1ncn(Cc2ccccc2)c1C(=O)N[C@@H](C)c1ccccc1)c1ccccc1,inactive
10,C[C@H](CO)N1C[C@H](C)[C@H](CN(C)C(=O)Nc2ccc(C(F)(F)F)cc2)OCCCC[C@H](C)Oc2ccc(NS(=O)(=O)c3ccc(F)cc3)cc2C1=O,inactive
11,CCC(=O)N1CC[C@@H]2[C@H](CO)Nc3ccc(-c4cccc(C#N)c4)cc3[C@@H]21,inactive
12,O=S(=O)(c1ccc(F)cc1)N1CC[C@@H]2[C@H]1c1cc(-c3ccc(F)cc3)ccc1N[C@@H]2CO,inactive
13,COc1cccc(C(O)c2nc(-c3cc(F)cc(F)c3)cs2)c1 (stereo not given),inactive
14,CC(NC(=O)CCc1ccccc1)c1ccc2c(c1)OCO2 (stereo not given),inactive
15,CC(CNC(=O)Cn1ccc(NC(=O)OCc2ccccc2)nc1=O)c1ccccc1 (stereo not given),inactive
16,CCCCCCN1CCN(C2CN(Cc3ccc(F)cc3)S(=O)(=O)C2)CC1 (stereo not given),inactive
17,O=C(c1cnccn1)N1CC[C@@H]2[C@@H](CO)Nc3ccc(-c4ccccc4F)cc3[C@@H]21,inactive
18,Nc1c(-c2ccccc2)nc2ncccn12,inactive
19,CCOc1ccc(/C=N/NC(=O)c2ccccc2O)cc1CN1CC2CC(C1)c1cccc(=O)n1C2 (stereo not given),inactive
20,CCCc1cc(=O)oc2c(C)c(OCC(=O)N3C[C@H]4C[C@@H](C3)c3cccc(=O)n3C4)ccc12,inactive
21,COc1ccc(NS(=O)(=O)c2cccs2)cn1,inactive
22,COc1cccc(OC)c1Nc1nc(C)nc2c1nnn2Cc1ccccc1Cl,inactive
